# Values joined by “and” are separate entries in the source; they are usually repeats but may differ in a detail not shown here. Identical values can stand only once. Results filed as inconclusive are left out. Active and inactive are the calls of the source. Unless noted, calls follow the shape of the dose curve; as a rule, active = well fitted curve in either direction with a large enough effect (not every such curve was filed as active); inconclusive = small, poorly fitted or top-dose-only effect, or another doubt; inactive = flat fitted curve, though single readings scatter.
# What was measured:
# [1] = AP1 Signaling Pathway (AID 357); details: ME-180 AP-1-bla reporter, EGF-induced, beta-lactamase ratio, 5 h;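 also: ME-180 reporter cells stimulated with EGF at its EC50 level; % is scaled to controls: 0 for no effect and ±100 for the full control effect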
# Outline: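 AP-1-bla ME-180 cells, Opti-MEM + 0.5% dialyzed FBS, plated overnight 37 °C. Cpd titration + EC50 EGF, 5 h 37 °C. CCF4 2.5 h RT; ex 405, em 460/530 ratio → %activity, AC50.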
# [2] = target: Cytochrome P450 1A2 (Homo sapiens) (UniProt P05177); test: p450-cyp1a2 (AID 410; calls by dose curve; also: potency is read from the fitted curve at half-maximal effect;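 as to activity change, negative = inhibition: -100% = full effect of reference inhibitor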); details: recombinant CYP1A2, luciferin-ME demethylation, luminescence; series mostly up to 25.6 µM
# Outline: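 Luminescent readout of luciferin formed from Luciferin-ME by human CYP1A2; data normalized against complete inhibition by 57 uM furafylline. Enzyme 20nM, substrate 100uM at Km, 100mM KPO4 buffer, 60 min reaction at room temperature.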
# [3] = NFAT Signaling Pathway (AID 444); details: Jurkat NFAT-bla M1, carbachol, beta-lactamase ratio, 5 h;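 also: carbachol stimulus at about its EC50 of 1 µM final; % is scaled to controls: 0 for no effect and ±100 for the full control effect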
# Outline: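 Jurkat cells carrying an NFAT-driven β-lactamase reporter and co-transfected muscarinic M1 receptor were treated with compound plus carbachol (1 uM final, an EC50 level) for 5 h at 37 °C. CCF4 loading followed for 1 h at RT; 460/530 nm ratio gave %activity.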
# [4] = Stat Signaling Pathway (AID 446); details: ME-180 SIE beta-lactamase reporter, IL-6 stimulated, 5 h;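 also: ME-180 cervical cancer cells given 40 pM IL-6 alongside compound; SIE-controlled beta-lactamase reporter measured as 460/530 nm FRET emission ratio; % is scaled to controls: 0 for no effect and ±100 for the full control effect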
# Outline: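 ME-180 SIE-bla cells; overnight plating; cpd + IL-6 40 pM, 5 h, 37 C; LiveBLAzer 2.5 h RT; 460/530 nm emission ratio. Normalized to 300 pM IL-6 and 125 nM JAK inhibitor controls.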
# [5] = target: Glucocorticoid receptor (Homo sapiens) (UniProt P04150); test: GR-GFP Redistribution (AID 450;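 active = compounds whose dose series gives a full or clear partial fitted curve of increased nuclear translocation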; also: potency is read from the fitted curve at half-maximal effect); details: U2OS GR-GFP nuclear translocation, laser cytometry, 2 h
# [6] = target: Glucocorticoid receptor (Homo sapiens) (UniProt P04150); test: GR-EFC Redistribution (AID 451; calls by dose curve; also: potency is read from the fitted curve at half-maximal effect); details: CHO-K1 GR-EFC translocation, beta-gal luminescence, 2 h
# Outline: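 CHO-K1 cells stably expressing nuclear-localized β-gal enzyme acceptor and GR fused C-terminally to the enzyme donor fragment; ligand-driven nuclear translocation restores β-gal by complementation. Compounds titrated up to 46 uM final, 2 h at 37 °C; luminescence read.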
# [7] = target: Mitogen-activated protein kinase 10 (Mus musculus) (UniProt Q61831); test: JNK3 AlphaScreen Assay (AID 530); details: JNK3 lysate, c-Jun phosphorylation; series mostly up to 25.6 µM;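 also: kinase came from lysate of stimulated human HepG2 cells; signal reports phosphorylation of biotinylated GST-cJun 1-79 at Ser73 with 10 µM ATP; % is scaled to controls: 0 for no effect and ±100 for the full control effect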
# Outline: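 Inhibitors reduce antibody binding to phosphorylated biotin-cJun, lowering AlphaScreen luminescence. Lysates from HepG2 cells pre-activated by IL-1beta plus TNF-alpha supplied JNK3; compounds were titrated.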
# [8] = target: Lysosomal acid glucosylceramidase (Homo sapiens) (UniProt P04062); test: Glucocerebrosidase-p2 (AID 348; in the data active = potency below about 10 µM; also: potency is read from the fitted curve at half-maximal effect); details: purified GBA, blue fluorogenic substrate, 40 min
# Outline: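 Compounds titrated from 0.6 nM upwards against 0.2 nM enzyme in pH 5.9 citric acid/KH2PO4, taurocholate, tween-20; blue fluorogenic substrate 80 uM, 40 min room temperature, stopped and read Ex 365/Em 440 for AC50.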
# [9] = Cell Viability - Jurkat (AID 426;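 active = dose-dependent loss of cell ATP signal giving a full or clear fitted curve, ranked by lower potency value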; also: potency is read from the fitted curve at half-maximal effect); details: qHTS
# Outline: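 qHTS, 1536-well; Jurkat E6-1, 5000 cells/well, complete medium; cpd 40 hr, 37 °C; CellTiter-Glo 20 min RT; luminescence. AC50 by Hill fit.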
# [10] = Cell Viability - MRC5 (AID 434; calls by dose curve;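 also: potency is read from the fitted curve at half-maximal effect; potency reflects cytotoxicity seen as loss of intracellular ATP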); details: MRC5 lung fibroblast viability, qHTS
# Outline: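 MRC5 normal human lung fibroblasts (1500/well) were treated with compounds for 40 hr at 37 °C in complete medium, and viable cells were measured as intracellular ATP by CellTiter-Glo luminescence. AC50 came from Hill fits, normalized to DMSO and 100 uM tamoxifen.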
# [11] = Cell Viability - SK-N-SH (AID 435; calls by dose curve;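 also: potency is read from the fitted curve at half-maximal effect; compound exposure lasted 40 h at 37 °C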); details: SK-N-SH neuroblastoma cell viability qHTS
# Outline: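 Human neuroblastoma line, 40 h exposure at 37 °C, ATP quantified via luciferase luminescence; DMSO and 100 uM tamoxifen define 0 and 100% inhibition for AC50 fitting.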
# [12] = Cell Viability - N2a (AID 540; active = well fitted curve in the direction sought with a large enough effect; an effect the other way counts as inactive or inconclusive;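 also: plate controls were DMSO alone for no effect and tamoxifen control for full effect; nearly all actives have a fitted effect of over 45% in size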); details: N2a mouse neuroblastoma cell viability; activity change, negative = cytotoxicity: at 92.2 µM (top of the series)
# Outline: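 Luminescent ATP signal (CellTiter-Glo, 20 min at room temperature) served as the viability read-out after N2a cells were treated with compounds for 40 hours at 37 °C. Concentration-response data were fitted to the Hill equation for AC50.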
# [13] = Cell Viability - NIH 3T3 (AID 541; active = well fitted curve in the direction sought with a large enough effect; an effect the other way counts as inactive or inconclusive;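 also: plate controls were DMSO alone for no effect and tamoxifen positive control for full effect; nearly all actives have a fitted effect of over 25% in size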); details: NIH 3T3 cell viability, qHTS; activity change, negative = cytotoxicity: at 92.2 µM (top of the series)
# Outline: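 Luminescent ATP signal (CellTiter-Glo) served as the viability read-out after NIH 3T3 cells were exposed to compounds over a concentration range for 40 hr at 37 °C. Hill-equation modelling of concentration-response data gave AC50.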
# [14] = Cell Viability - HUV-EC-C (AID 542; active = well fitted curve in the direction sought with a large enough effect; an effect the other way counts as inactive or inconclusive; also: % is scaled to controls: 0 for no effect and ±100 for the full control effect; nearly all actives have a fitted effect of over 35% in size); details: HUV-EC-C endothelial cell viability, qHTS; series mostly up to 92.2 µM
# Outline: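 qHTS cytotoxicity: HUV-EC-C, 1000 cells/well, 5 hr settle, compound 40 hr 37 °C, CellTiter-Glo, luminescence. AC50 via Hill equation.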
# [15] = Cell Viability - SH-SY5Y (AID 544; active = well fitted curve in the direction sought with a large enough effect; an effect the other way counts as inactive or inconclusive;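 also: 0% = DMSO alone and -100% = 100 µM tamoxifen; nearly all actives have a fitted effect of over 55% in size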); details: SH-SY5Y neuroblastoma cell viability; viability change, negative = cytotoxic: at 92.2 µM (top of the series)
# Outline: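 Luminescent ATP read-out (CellTiter-Glo) measures loss of viable SH-SY5Y neuroblastoma cells after 40 hr compound exposure at 37 °C. AC50 values derive from standard Hill modelling of qHTS concentration-response data.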
# [16] = Cell Viability - Renal Proximal Tubule (AID 545; active = well fitted curve in the direction sought with a large enough effect; an effect the other way counts as inactive or inconclusive;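 also: 0% = DMSO only and -100% = 100 µM tamoxifen; nearly all actives have a fitted effect of over 40% in size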); details: renal proximal tubule cells viability, primary cells of rat origin; activity change, negative = cytotoxicity: at 91.7 µM (top of the series)
# Outline: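 In this qHTS format, normal rat kidney-derived proximal tubule cells in complete culture medium receive compound titrations, then sit 40 hours at 37 °C before luciferase-based ATP quantitation; potency is reported as AC50 from concentration-response curves.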
# Chain of Glucocorticoid receptor (Homo sapiens) (P04150 whole entry, looked up, the tested form may be a part): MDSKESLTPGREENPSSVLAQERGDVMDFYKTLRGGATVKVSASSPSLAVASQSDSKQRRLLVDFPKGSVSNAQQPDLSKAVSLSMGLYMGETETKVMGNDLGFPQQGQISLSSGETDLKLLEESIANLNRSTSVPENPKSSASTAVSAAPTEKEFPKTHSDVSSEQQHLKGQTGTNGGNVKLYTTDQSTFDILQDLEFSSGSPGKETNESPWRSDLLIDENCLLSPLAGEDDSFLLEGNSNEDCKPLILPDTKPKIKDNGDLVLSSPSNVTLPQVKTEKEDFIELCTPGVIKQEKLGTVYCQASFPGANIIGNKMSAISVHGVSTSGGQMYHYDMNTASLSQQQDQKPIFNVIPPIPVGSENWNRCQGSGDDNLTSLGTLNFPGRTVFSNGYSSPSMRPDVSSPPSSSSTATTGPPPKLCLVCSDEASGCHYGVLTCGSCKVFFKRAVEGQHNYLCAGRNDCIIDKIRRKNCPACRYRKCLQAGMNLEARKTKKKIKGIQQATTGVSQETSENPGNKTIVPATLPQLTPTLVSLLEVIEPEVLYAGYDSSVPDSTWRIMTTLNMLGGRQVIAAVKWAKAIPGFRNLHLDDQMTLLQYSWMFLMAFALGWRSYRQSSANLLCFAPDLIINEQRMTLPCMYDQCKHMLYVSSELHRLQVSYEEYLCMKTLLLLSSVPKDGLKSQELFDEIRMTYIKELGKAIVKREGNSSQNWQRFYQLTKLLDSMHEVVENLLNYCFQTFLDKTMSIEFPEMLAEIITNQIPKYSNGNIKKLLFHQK
# Chain of Cytochrome P450 1A2 (Homo sapiens) (P05177 whole entry, looked up): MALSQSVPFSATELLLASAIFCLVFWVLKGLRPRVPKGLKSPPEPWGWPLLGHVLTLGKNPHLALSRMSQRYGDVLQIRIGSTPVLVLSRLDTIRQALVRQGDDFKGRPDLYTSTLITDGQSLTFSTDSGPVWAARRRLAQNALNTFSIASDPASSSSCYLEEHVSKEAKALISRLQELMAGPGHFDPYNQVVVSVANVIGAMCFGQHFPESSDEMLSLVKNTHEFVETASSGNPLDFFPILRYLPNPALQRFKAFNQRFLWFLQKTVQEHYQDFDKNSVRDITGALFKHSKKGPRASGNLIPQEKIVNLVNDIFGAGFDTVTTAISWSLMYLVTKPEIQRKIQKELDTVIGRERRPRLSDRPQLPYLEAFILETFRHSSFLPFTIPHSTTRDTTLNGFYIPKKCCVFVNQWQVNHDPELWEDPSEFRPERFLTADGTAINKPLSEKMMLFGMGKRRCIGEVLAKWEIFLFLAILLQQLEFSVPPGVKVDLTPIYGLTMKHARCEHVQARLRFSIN
# Chain of Lysosomal acid glucosylceramidase (Homo sapiens) (P04062 whole entry, looked up): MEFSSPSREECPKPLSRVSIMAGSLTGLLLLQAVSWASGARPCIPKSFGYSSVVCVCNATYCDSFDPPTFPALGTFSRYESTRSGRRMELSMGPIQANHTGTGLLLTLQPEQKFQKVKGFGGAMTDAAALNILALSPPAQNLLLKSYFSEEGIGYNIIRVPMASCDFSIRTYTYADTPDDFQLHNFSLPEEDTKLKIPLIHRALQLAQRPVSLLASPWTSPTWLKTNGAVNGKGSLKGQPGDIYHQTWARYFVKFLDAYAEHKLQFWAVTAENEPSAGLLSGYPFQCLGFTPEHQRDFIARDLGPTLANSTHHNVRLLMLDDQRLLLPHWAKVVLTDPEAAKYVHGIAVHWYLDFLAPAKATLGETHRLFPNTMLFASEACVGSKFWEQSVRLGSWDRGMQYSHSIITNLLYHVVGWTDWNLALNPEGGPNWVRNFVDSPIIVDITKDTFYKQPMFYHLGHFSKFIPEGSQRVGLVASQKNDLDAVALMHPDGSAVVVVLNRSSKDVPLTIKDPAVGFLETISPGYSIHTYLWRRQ
smiles,measurement,setting,value
COc1c2occc2c(OC)c2c(=O)cc(C)oc12,"activity change, negative = inhibition",[1]; at 17.2 µM (top of the series),4.61% (inactive) and -2.27% (inactive)
same,Potency,[2],0.02 µM (active)
same,"activity change, negative = inhibition",[3]; at 17.2 µM (top of the series),4.03% (inactive) and 8.21% (inactive)
same,"activity, negative = inhibition",[4]; at 17.2 µM (top of the series),7.57% (inactive) and -1.58% (inactive)
same,Potency,[5],> 20.6 µM (inactive)
same,Potency,[6],> 20.6 µM (inactive)
same,outcome,[7],inactive
CC(C)(C(=O)c1cccnc1)c1cccnc1,"activity change, negative = inhibition",[1]; at 17.2 µM (top of the series),1.77% (inactive)
same,Potency,[2],12.6 µM (active)
same,"activity change, negative = inhibition",[3]; at 17.2 µM (top of the series),-2.38% (inactive)
same,"activity, negative = inhibition",[4]; at 17.2 µM (top of the series),-5.5% (inactive)
same,Potency,[5],> 20.6 µM (inactive)
same,Potency,[6],> 20.6 µM (inactive)
same,outcome,[7],inactive
CC(C)NC[C@@H](O)COc1cccc2ccccc12,"activity change, negative = inhibition",[1]; at 17.2 µM (top of the series),7.5% (inactive) and 12.8% (inactive) and 4.83% (inactive)
same,"activity change, negative = inhibition",[1]; at 38 µM (top of the series),17.5% (inactive) and 11.4% (inactive)
same,"activity change, negative = inhibition",[3]; at 17.2 µM (top of the series),5.75% (inactive) and 5.85% (inactive) and -11.9% (inactive)
same,"activity change, negative = inhibition",[3]; at 38 µM (top of the series),4.84% (inactive) and 0.806% (inactive)
same,"activity, negative = inhibition",[4]; at 17.2 µM (top of the series),-2.8% (inactive) and 2.51% (inactive) and -11.2% (inactive)
same,"activity, negative = inhibition",[4]; at 38 µM (top of the series),8.52% (inactive) and -21.7% (inactive)
same,outcome,[7],inactive
CCOC(=O)n1ccn(C)c1=S,"activity change, negative = inhibition",[1]; at 17.2 µM (top of the series),13.2% (inactive)
same,Potency,[2],12.6 µM (active)
same,"activity change, negative = inhibition",[3]; at 17.2 µM (top of the series),-13.3% (inactive)
same,"activity, negative = inhibition",[4]; at 17.2 µM (top of the series),4.14% (inactive)
same,Potency,[5],> 20.6 µM (inactive)
same,Potency,[6],> 20.6 µM (inactive)
same,outcome,[7],inactive
CCOc1ccc(Cc2nccc3cc(OCC)c(OCC)cc23)cc1OCC,"activity change, negative = inhibition",[1]; at 17.2 µM (top of the series),-1.91% (inactive)
same,Potency,[2],10 µM (active)
same,"activity change, negative = inhibition",[3]; at 17.2 µM (top of the series),-11.6% (inactive)
same,"activity, negative = inhibition",[4]; at 17.2 µM (top of the series),-1.62% (inactive)
same,Potency,[5],> 20.6 µM (inactive)
same,Potency,[6],> 20.6 µM (inactive)
same,outcome,[7],inactive
CC(C)COC(=O)OCN1C(=O)CN(CCN2CC(=O)N(COC(=O)OCC(C)C)C(=O)C2)CC1=O,"activity change, negative = inhibition",[1]; at 38 µM (top of the series),5.55% (inactive)
same,Potency,[2],inactive
same,"activity change, negative = inhibition",[3]; at 38 µM (top of the series),7.64% (inactive)
same,"activity, negative = inhibition",[4]; at 38 µM (top of the series),-1.3% (inactive)
same,Potency,[5],> 46 µM (inactive)
same,Potency,[6],> 46 µM (inactive)
same,outcome,[7],inactive
Cc1c(N(C)CS(=O)(=O)O)c(=O)n(-c2ccccc2)n1C,"activity change, negative = inhibition",[1]; at 17.2 µM (top of the series),6.43% (inactive)
same,Potency,[2],inactive
same,"activity change, negative = inhibition",[3]; at 17.2 µM (top of the series),-4.94% (inactive)
same,"activity, negative = inhibition",[4]; at 17.2 µM (top of the series),-1.51% (inactive)
same,Potency,[5],> 20.6 µM (inactive)
same,Potency,[6],> 20.6 µM (inactive)
same,outcome,[7],inactive
N[C@@H](Cc1cnc[nH]1)C(=O)O,"activity change, negative = inhibition",[1]; at 38 µM (top of the series),2.79% (inactive)
same,Potency,[2],inactive
same,"activity change, negative = inhibition",[3]; at 38 µM (top of the series),-0.542% (inactive)
same,"activity, negative = inhibition",[4]; at 38 µM (top of the series),27.2% (inactive)
same,Potency,[5],> 46 µM (inactive)
same,Potency,[6],> 46 µM (inactive)
CCN(CC)C(=O)N1CCN(C)CC1,"activity change, negative = inhibition",[1]; at 17.2 µM (top of the series),1.31% (inactive)
same,Potency,[2],inactive
same,"activity change, negative = inhibition",[3]; at 17.2 µM (top of the series),-7.87% (inactive)
same,"activity, negative = inhibition",[4]; at 17.2 µM (top of the series),3.22% (inactive)
same,Potency,[5],> 20.6 µM (inactive)
same,Potency,[6],> 20.6 µM (inactive)
same,outcome,[7],inactive
Cc1ccnc(NS(=O)(=O)c2ccc(N)cc2)n1,"activity change, negative = inhibition",[1]; at 17.2 µM (top of the series),17.4% (inactive)
same,Potency,[2],inactive
same,"activity change, negative = inhibition",[3]; at 17.2 µM (top of the series),0.552% (inactive)
same,"activity, negative = inhibition",[4]; at 17.2 µM (top of the series),-12.6% (inactive)
same,Potency,[5],> 20.6 µM (inactive)
same,Potency,[6],> 20.6 µM (inactive)
same,outcome,[7],inactive
Cc1cc(N)c2cc(NC(=O)Nc3ccc4nc(C)cc(N)c4c3)ccc2n1,Potency,[8],> 11.4 µM (inactive)
same,"activity change, negative = inhibition",[1]; at 7.69 µM (top of the series),14% (inactive)
same,Potency,[2],inactive
same,"activity change, negative = inhibition",[3]; at 7.69 µM (top of the series),-11.7% (inactive)
same,"activity, negative = inhibition",[4]; at 7.69 µM (top of the series),-4.38% (inactive)
same,outcome,[7],inactive
C=C(CC)C(=O)c1ccc(OCC(=O)O)c(Cl)c1Cl,"activity change, negative = inhibition",[1]; at 17.2 µM (top of the series),-11.1% (inactive) and -7.79% (inactive)
same,Potency,[2],inactive
same,Potency,[9],9.25 µM (active)
same,Potency,[10],> 92 µM (inactive)
same,Potency,[11],45.3 µM (active)
same,"activity change, negative = inhibition",[3]; at 17.2 µM (top of the series),-133% (active)
same,"activity, negative = inhibition",[4]; at 17.2 µM (top of the series),-17.9% (inactive)
same,Potency,[5],> 20.6 µM (inactive)
same,Potency,[6],> 20.6 µM (inactive)
same,outcome,[7],inactive
same,"activity change, negative = cytotoxicity",[12],-112% (active)
same,"activity change, negative = cytotoxicity",[13],-86.1% (active)
same,Potency,[14],inactive
same,"viability change, negative = cytotoxic",[15],-99.4% (active)
same,"activity change, negative = cytotoxicity",[16],-86.3% (active)
CNCCC=C1c2ccccc2CCc2ccccc21,"activity change, negative = inhibition",[1]; at 7.69 µM (top of the series),-6.8% (inactive)
same,"activity change, negative = inhibition",[1]; at 17.2 µM (top of the series),15.1% (inactive) and 18.2% (inactive)
same,"activity change, negative = inhibition",[1]; at 38 µM (top of the series),16.2% (inactive)
same,Potency,[2],25.1 µM (active)
same,"activity change, negative = inhibition",[3]; at 7.69 µM (top of the series),-80.1% (active)
same,"activity change, negative = inhibition",[3]; at 17.2 µM (top of the series),-86.8% (active)
same,"activity, negative = inhibition",[4]; at 7.69 µM (top of the series),-5.09% (inactive)
same,"activity, negative = inhibition",[4]; at 17.2 µM (top of the series),-1.99% (inactive) and -5.78% (inactive)
same,"activity, negative = inhibition",[4]; at 38 µM (top of the series),-27.8% (inactive)
same,Potency,[5],> 46 µM (inactive) and > 20.6 µM (inactive)
same,Potency,[6],> 46 µM (inactive) and > 20.6 µM (inactive) and > 9.22 µM (inactive)
same,outcome,[7],inactive
